# This is one part of a sample in which the strongest signals are shown more often than they occur.
# Tests used:
# Assay in all cases: glycan array binding signal (z-score within array); higher = stronger binding
# Conditions in all cases: glycan notation: IUPAC condensed, linker removed
# [1] = target: Fuc(a1-2)Gal(b1-3)GlcNAc(b1-2)Man(a1-3)[Fuc(a1-2)Gal(b1-3)GlcNAc(b1-2)Man(a1-6)]Man(b1-4)GlcNAc(b1-4)GlcNAc
# How it was run: (§1)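 The binding signal is a Z-score computed within each array and averaged over linkers. Arrays of the same protein sequence at different concentrations or buffers were also averaged together. Data originate from 3228 arrays in the Consortium for Functional Glycomics database, kept only where the protein sequence was available.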
# [2] = target: Fuc(a1-2)Gal(b1-3)GlcNAc(b1-3)[Fuc(a1-2)Gal(b1-3)GlcNAc(b1-6)]GalNAc
# How it was run: as §1
# [3] = target: Fuc(a1-2)Gal(b1-4)GlcNAc(b1-3)Gal(b1-4)GlcNAc
# How it was run: as §1
# [4] = target: Fuc(a1-2)Gal(b1-4)GlcNAc6S
# How it was run: as §1
# [5] = target: Fuc(a1-2)Gal3S(b1-4)GlcNAc
# How it was run: as §1
# [6] = target: Fuc(a1-2)[Gal(a1-3)]Gal(b1-3)GalNAc(b1-3)Gal(a1-4)Gal(b1-4)Glc
# How it was run: as §1
# [7] = target: Fuc(a1-2)[Gal(a1-3)]Gal(b1-3)GlcNAc(b1-2)Man(a1-3)[Fuc(a1-2)[Gal(a1-3)]Gal(b1-3)GlcNAc(b1-2)Man(a1-6)]Man(b1-4)GlcNAc(b1-4)[Fuc(a1-6)]GlcNAc
# How it was run: as §1
# [8] = target: Fuc(a1-2)[GalNAc(a1-3)]Gal(b1-4)GlcNAc(b1-3)Gal(b1-4)GlcNAc(b1-3)Gal(b1-4)GlcNAc
# How it was run: as §1
# [9] = target: Fuc(a1-3)[Gal3S(b1-4)]Glc
# How it was run: as §1
# [10] = target: Gal(a1-3)Gal(b1-3)[Fuc(a1-4)]GlcNAc(b1-2)Man(a1-3)[Gal(a1-3)Gal(b1-3)[Fuc(a1-4)]GlcNAc(b1-2)Man(a1-6)]Man(b1-4)GlcNAc(b1-4)GlcNAc
# How it was run: as §1
# [11] = target: Gal(a1-3)Gal(b1-4)[Fuc(a1-3)]GlcNAc
# How it was run: as §1
# [12] = target: Gal(a1-3)Gal(b1-4)[Fuc(a1-3)]GlcNAc(b1-2)Man(a1-3)[Gal(a1-3)Gal(b1-4)[Fuc(a1-3)]GlcNAc(b1-2)Man(a1-6)]Man(b1-4)GlcNAc(b1-4)GlcNAc
# How it was run: as §1
# [13] = target: Gal(b1-3)GalNAc(b1-3)Gal(a1-4)Gal(b1-4)Glc
# How it was run: as §1
# [14] = target: Gal(b1-3)GlcNAc(b1-3)Gal(b1-4)GlcNAc(b1-3)Gal(b1-4)GlcNAc(b1-2)[Gal(b1-3)GlcNAc(b1-3)Gal(b1-4)GlcNAc(b1-3)Gal(b1-4)GlcNAc(b1-6)]Man(a1-6)[Gal(b1-3)GlcNAc(b1-3)Gal(b1-4)GlcNAc(b1-3)Gal(b1-4)GlcNAc(b1-2)Man(a1-3)]Man(b1-4)GlcNAc(b1-4)[Fuc(a1-6)]GlcNAc
# How it was run: as §1
# [15] = target: Gal(b1-4)GlcNAc(b1-2)Man(a1-6)Man(b1-4)GlcNAc(b1-4)GlcNAc
# How it was run: as §1
# [16] = target: Gal(b1-4)GlcNAc(b1-3)Gal(b1-4)GlcNAc(b1-3)Gal(b1-4)GlcNAc(b1-2)Man(a1-3)[Gal(b1-4)GlcNAc(b1-3)Gal(b1-4)GlcNAc(b1-3)Gal(b1-4)GlcNAc(b1-2)Man(a1-6)]Man(b1-4)GlcNAc(b1-4)[Fuc(a1-6)]GlcNAc
# How it was run: as §1
# [17] = target: Gal(b1-4)GlcNAc(b1-3)Gal(b1-4)GlcNAc(b1-3)Gal(b1-4)GlcNAc(b1-2)[Gal(b1-4)GlcNAc(b1-3)Gal(b1-4)GlcNAc(b1-3)Gal(b1-4)GlcNAc(b1-6)]Man(a1-6)[Gal(b1-4)GlcNAc(b1-3)Gal(b1-4)GlcNAc(b1-3)Gal(b1-4)GlcNAc(b1-2)Man(a1-3)]Man(b1-4)GlcNAc(b1-4)[Fuc(a1-6)]GlcNAc
# How it was run: as §1
# [18] = target: Gal(b1-4)GlcNAc(b1-3)Gal(b1-4)GlcNAc(b1-3)Gal(b1-4)GlcNAc(b1-3)Gal(b1-4)GlcNAc(b1-2)Man(a1-3)[Gal(b1-4)GlcNAc(b1-3)Gal(b1-4)GlcNAc(b1-3)Gal(b1-4)GlcNAc(b1-3)Gal(b1-4)GlcNAc(b1-2)Man(a1-6)]Man(b1-4)GlcNAc(b1-4)[Fuc(a1-6)]GlcNAc
# How it was run: as §1
# [19] = target: Gal(b1-4)GlcNAc(b1-3)Gal(b1-4)GlcNAc(b1-3)Gal(b1-4)GlcNAc(b1-3)Gal(b1-4)GlcNAc(b1-2)[Gal(b1-4)GlcNAc(b1-3)Gal(b1-4)GlcNAc(b1-3)Gal(b1-4)GlcNAc(b1-3)Gal(b1-4)GlcNAc(b1-6)]Man(a1-6)[Gal(b1-4)GlcNAc(b1-3)Gal(b1-4)GlcNAc(b1-3)Gal(b1-4)GlcNAc(b1-3)Gal(b1-4)GlcNAc(b1-2)Man(a1-3)]Man(b1-4)GlcNAc(b1-4)[Fuc(a1-6)]GlcNAc
# How it was run: as §1
# [20] = target: Gal(b1-4)GlcNAc(b1-3)Gal(b1-4)GlcNAc(b1-3)Gal(b1-4)GlcNAc(b1-3)Gal(b1-4)GlcNAc(b1-3)Gal(b1-4)GlcNAc(b1-2)Man(a1-3)[Gal(b1-4)GlcNAc(b1-3)Gal(b1-4)GlcNAc(b1-3)Gal(b1-4)GlcNAc(b1-3)Gal(b1-4)GlcNAc(b1-3)Gal(b1-4)GlcNAc(b1-2)Man(a1-6)]Man(b1-4)GlcNAc(b1-4)[Fuc(a1-6)]GlcNAc
# How it was run: as §1
# [21] = target: Gal(b1-4)GlcNAc(b1-3)Gal(b1-4)GlcNAc(b1-3)[Gal(b1-4)GlcNAc(b1-3)Gal(b1-4)GlcNAc(b1-6)]GalNAc
# How it was run: as §1
# [22] = target: Gal(b1-4)GlcNAc(b1-6)GalNAc
# How it was run: as §1
# [23] = target: Gal3S(b1-3)GalNAc
# How it was run: as §1
# [24] = target: Gal6S(b1-4)GlcNAc6S
# How it was run: as §1
# [25] = target: GalNAc(b1-4)GlcNAc(b1-3)GalNAc(b1-4)GlcNAc
# How it was run: as §1
# [26] = target: GlcA(b1-3)GlcNAc
# How it was run: as §1
binder,measurement,setting,value
"Erv41-EDTA (Saccharomyces cerevisiae), Q04651 (protein) MKFLVNVALVFMVVYISYIYAAAPEHHHHHHDYDIPTTENLYFQGAMGYIDQQYVVDSQVRDTVQINMDIYVNTKCDWLQINVRDQTMDRKLVLEELQLEEMPFFIPYDTKVNDINEIITPELDEILGEAIPAEFREKLDTRSFFDESDPNKAHLPEFNGCHVFGSIPVNRVSGELQITAKSLGYVASRKAPLEELKFNHVINEFSFGDFYPYIDNPLDNTAQFNQDEPLTTYVYYTSVVPTLFKKLGAEVDTNQYSVNDYRYLYKDVAAKGDKMPGIFFKYNFEPLSIVVSDVRL",glycan array binding signal (z-score),[1],0.618
same,glycan array binding signal (z-score),[2],2.18
same,glycan array binding signal (z-score),[3],-0.317
same,glycan array binding signal (z-score),[4],0.642
same,glycan array binding signal (z-score),[5],-0.093
same,glycan array binding signal (z-score),[6],-0.396
same,glycan array binding signal (z-score),[7],0.605
same,glycan array binding signal (z-score),[8],0.784
same,glycan array binding signal (z-score),[9],-0.042
same,glycan array binding signal (z-score),[10],-0.414
same,glycan array binding signal (z-score),[11],-0.74
same,glycan array binding signal (z-score),[12],2.1
same,glycan array binding signal (z-score),[13],1.08
same,glycan array binding signal (z-score),[14],1.31
same,glycan array binding signal (z-score),[15],-0.604
same,glycan array binding signal (z-score),[16],1.64
same,glycan array binding signal (z-score),[17],2.65
same,glycan array binding signal (z-score),[18],2.2
same,glycan array binding signal (z-score),[19],2.63
same,glycan array binding signal (z-score),[20],3.41
same,glycan array binding signal (z-score),[21],1.32
same,glycan array binding signal (z-score),[22],1.98
same,glycan array binding signal (z-score),[23],0.809
same,glycan array binding signal (z-score),[24],-0.128
same,glycan array binding signal (z-score),[25],-0.339
same,glycan array binding signal (z-score),[26],-0.217

# Reference: the supplement of paper PMC8728848
